Compound activity deposited in PubChem by several laboratories.
DAX1 inh-1: DAX1 (NR0B1) inhibition, primary screen; inhibition, % at 6.8 µM; 1.1% of 370,000 active; HEK293T StAR-luciferase reporter, SF-1/DAX-1 repression relief; AID 652010;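 active = inhibition above the mean over all tested compounds plus 3 SD, cut at about 3.6% in these data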;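 also: 0% = DAX-1 cells with DMSO and 100% = cells lacking DAX-1 with DMSO; higher inhibition means more luminescence from relief of DAX-1 repression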
DAX1 inh-2: inhibits human nuclear receptor DAX1; AID 504766; inhibition, % at 6.75 µM; P51843; HEK293 Gal4-DAX1 luciferase reporter, luminescence; 0.99% of 340,000 active;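 active = inhibition above the mean over all tested compounds plus 3 SD, cut at about 4.2% in these data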;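 also: 0% = DAX1-transfected cells with DMSO and 100% = empty-vector control cells with DMSO; inhibition shows as a rise in luminescence from relieved DAX1 repression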
hcDAF-12 act: activators of H. contortus DAF-12 nuclear receptor; HEK293 hcDAF-12 lit1-tk-luc reporter, luminescence; 0% DMSO, 100% Δ7-dafachronic acid; activation, % at 6.8 µM; 1.4% of 370,000 active; AID 652067;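 active = activation above the mean of all tested compounds plus 3 SD, cut at about 5.5% in these data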;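 also: 100% = response to 3 µM Δ7-dafachronic acid high control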
ssDAF-12 act: activates DAF-12 receptor from parasite S. stercoralis | HEK293 ssDAF-12/GRIP1 lit1-tk-luc reporter, luminescence; % of 3 µM dafachronic acid response | activation, % at 6.8 µM | 1% of 370,000 active;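 active = activation above the mean over all tested compounds plus 3 SD, cut at about 0.9% in these data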;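 also: 0% = DMSO-only wells and 100% = 3 µM delta7-dafachronic acid wells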
hgDAF12 agonist: hgDAF-12 agonism, primary luciferase screen; HEK293 GAL4-hgDAF12 UAS-luciferase reporter, agonist luminescence; normalized to butyrate control; activation, % at 6.8 µM; 1.8% of 370,000 active; AID 687014;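 active = activation above a cutoff set at the mean of all screened compounds plus 3 SD, cut at about 10% in these data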;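 also: 0% = DMSO wells and 100% = sodium butyrate wells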
Rev-erbA mod: modulates human Rev-erb alpha binding to DNA | Rev-erbα–FITC-DNA binding, fluorescence polarization, 90 min | activity, % at 10 µM | 0.79% of 370,000 active;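 active = activity above about 14%, limit read from the data; passing the limit was not always enough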;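 also: 0% = DMSO wells with 35 nM protein and 100% = DMSO wells with 750 nM protein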
Target sequence (P20393 whole entry, looked up): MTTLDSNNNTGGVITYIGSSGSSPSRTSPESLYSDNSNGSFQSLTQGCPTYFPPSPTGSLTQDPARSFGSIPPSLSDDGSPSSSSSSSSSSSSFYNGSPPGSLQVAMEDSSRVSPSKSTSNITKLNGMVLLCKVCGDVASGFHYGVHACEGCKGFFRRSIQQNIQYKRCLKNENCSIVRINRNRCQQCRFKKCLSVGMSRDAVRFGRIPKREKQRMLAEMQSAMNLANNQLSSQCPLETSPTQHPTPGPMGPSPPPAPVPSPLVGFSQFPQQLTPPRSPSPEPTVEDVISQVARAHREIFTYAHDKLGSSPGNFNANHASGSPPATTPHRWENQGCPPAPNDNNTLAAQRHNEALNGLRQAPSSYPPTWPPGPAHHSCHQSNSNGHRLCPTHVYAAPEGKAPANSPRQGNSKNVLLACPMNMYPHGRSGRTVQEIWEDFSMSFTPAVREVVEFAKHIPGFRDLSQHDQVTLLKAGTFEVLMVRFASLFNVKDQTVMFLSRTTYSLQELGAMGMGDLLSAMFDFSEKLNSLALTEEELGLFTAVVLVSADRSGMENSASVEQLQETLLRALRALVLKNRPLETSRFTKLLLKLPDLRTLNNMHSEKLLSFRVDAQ
The depositor's hits bear a star; · = no result given. Only some compounds are listed: those with a hit (about 4.8% of all), similar ones and a draw of the others.

SMILES	DAX1 inh-1	DAX1 inh-2	hcDAF-12 act	ssDAF-12 act	hgDAF12 agonist	Rev-erbA mod
CCCCCCN1CCS(=O)(=O)N(Cc2ccc(C)cc2)C(C(=O)OC)C1 (stereo unspecified)	-0.8	·	-2.1	-1.5	-3.7	0.9
Cn1c(C(=O)N[C@@H](C(=O)O)c2ccccc2)cc2cc(Cl)ccc21	-0.2	0.1	5.9*	0.6	2.5	1.6
CCCCCCCCNS(=O)(=O)/C=C/c1ccc(OC)cc1CNC(=O)OC(C)(C)C	-1.2	·	-0.9	-1.3	1.2	-3.4
O=C(NC1CCCCN(Cc2ccc(Cl)cc2)C1=O)c1ccc2ccccc2c1 (stereo unspecified)	1.3	·	-3.4	-0.8	5.1	1.0
CCC(=O)Oc1ccc(C(=O)Nc2cccc(C(=O)NCC(C)C)c2)cc1	0.5	4.7*	-0.6	-0.8	-0.2	-6.7
Cc1cccc(NC(=O)CN2CCN(C(=O)c3ccc(-c4nc5ccccc5s4)o3)CC2)c1C	4.0*	0.6	-0.4	-0.7	2.6	-10.2
C#CCNC(=O)C[C@H]1C[C@@]2(C(=O)OC)C(=C[C@H](C(C)(C)C)O[C@@H]2C)N(Cc2ccccc2)C1=O	0.6	·	-0.8	-1.4	1.6	0.2
N/C(=N\OC(=O)COc1ccccc1)c1ccccn1	2.7	2.5	0.3	-0.6	11.1*	-5.6
FC(F)(F)C(F)(F)C(F)(F)C(F)(F)C(F)(F)C(F)(F)C(F)(F)C(F)(F)Br	·	·	·	·	·	-10.5
CCOc1cccc(C(=O)Nc2ccc3c(c2)OCCO3)c1	2.6	-1.3	5.5	0.9*	8.1	-2.7
CN(CC1CCOCC1)C(=O)CC1C(=O)NCCN1CC1CCCCC1 (stereo unspecified)	-0.5	5.7*	-2.9	-1.0	1.6	-2.7
COc1ccc(C2/C(=C(\O)c3cccc(OC)c3)C(=O)C(=O)N2c2ccccn2)cc1 (stereo unspecified)	-0.6	6.8*	-1.5	-1.2	0.8	-0.6
CCCCCNC(=O)c1ccc(NC(=O)CC2SC(N3CCCC3)=NC2=O)cc1 (stereo unspecified)	-2.6	0.2	-0.3	-1.5	-5.0	4.0
O=C(OCC#CCSc1nnc(-c2cc3ccccc3cc2O)o1)c1ccc(F)cc1	·	·	1.4	-1.1	5.3	-6.5
Cn1cnc(S(=O)(=O)Nc2ccc(OC(F)(F)F)cc2)c1	0.5	5.5*	0.9	-1.4	2.5	0.0
Cc1nc2c(-c3ccc(Cl)cc3)cnn2c(N)c1-c1ccc(F)cc1	-1.1	0.7	-4.7	-2.6	-8.8	3.3
Nc1nc(=O)n(C2CC(O)C(CO)O2)cc1F (stereo unspecified)	-4.3	-4.2	-1.2	-1.0	-8.3	-5.0
COC(=O)CSc1nnc(-c2ccc(NS(=O)(=O)c3ccc(Cl)s3)cc2)o1	0.2	·	0.0	-1.9	4.4	0.9
COc1cccc(NC(=O)CSc2nc(C3CC3)nc3ccccc23)c1	-0.2	-1.1	-2.7	-1.1	-2.1	-7.1
Cc1ccc(S(=O)(=O)NCC2CN(S(=O)(=O)c3ccc(C)cc3)c3ccccc3C(=O)N2c2ccc(F)cc2)cc1 (stereo unspecified)	·	·	-1.4	-1.6	-1.9	1.4
C/C(=N\NC(=O)c1ccncc1)c1cccs1	1.3	2.1	-0.7	-1.2	4.3	-1.2
Cc1nnc(SC(C)C(=O)Nc2ccc3ccccc3c2)[nH]c1=O (stereo unspecified)	0.1	2.1	5.5	1.3*	4.2	0.2
C[C@]12C(=O)N(c3ccc(Br)cc3)C(=O)N1[C@H]1c3ccccc3OC[C@@H]1[C@H]2c1ccccc1	-1.0	0.2	5.8*	-0.9	2.1	-3.0
S=c1[nH]nc(-c2n[nH]c3c2CCC3)n1N=Cc1c[nH]c2ccccc12	0.9	·	-1.1	-0.9	-5.0	-1.1
C(=C/c1nccc2c1[nH]c1ccccc12)/c1ccc2c(c1)OCO2	1.4	-0.6	2.0	-1.2	12.8*	6.9
SMILES	DAX1 inh-1	DAX1 inh-2	hcDAF-12 act	ssDAF-12 act	hgDAF12 agonist	Rev-erbA mod
CCCCOCCCNC(=O)C[C@@H]1C[C@@]2(C(=O)OC)CC(C)(C)CC=C2N(CCc2ccc(OC)c(OC)c2)C1=O	0.3	·	-1.2	-1.6	-1.5	3.2
Cc1cnc(C(=O)NCCc2ccc(Cl)cc2)cn1	4.0*	-0.1	0.9	-0.6	6.5	-1.4
O=C(Nc1csc([N+](=O)[O-])c1)Nc1ccccc1Cl	-0.5	1.6	-0.9	-1.5	1.5	-0.9
CCc1ccc(N(C(=O)Cn2nnc(-c3ccccc3)n2)C(C(=O)NC2CCCCC2)c2ccccn2)cc1 (stereo unspecified)	0.0	0.1	6.5*	-0.4	2.6	-5.5
COc1cccc(CN2CCNC(=O)C2CC(=O)N(C)CCC2CCOCC2)c1OC (stereo unspecified)	-1.9	6.1*	0.7	-1.5	2.6	1.4
COc1ccc(C(=O)C[n+]2ccc3c(c2)nc(Cc2ccccc2)n3C)cc1	-0.3	·	-1.1	-1.0	-1.4	5.9
Cc1ccc(Nc2ccc(C(=O)O)cc2N)cc1	2.6	·	1.8	1.1*	6.8	1.0
COc1ccc(OCc2cc(C(=O)N(C)C3CCOCC3)no2)c2ccccc12	0.0	1.9	4.5	1.0*	4.2	-2.5
CN(CC(=O)N1CCN(c2ccccn2)CC1)S(=O)(=O)c1ccccc1	0.2	2.2	-1.4	-1.0	1.1	-3.9
Cc1nc2cc(NC(=O)c3ccc(Br)s3)ccc2s1	3.2	-2.0	1.5	-0.1	10.8*	12.1
O=C(COc1ccc(C2SCCS2)cc1)NNC(=O)C(Cl)Cl	0.2	5.9*	0.1	0.1	1.2	1.8
Cc1ccsc1/C=C1\CCC(C2CCCC2)C1=O (stereo unspecified)	1.1	5.6*	0.8	-0.4	9.3	3.0
c1ccc(-c2nc(NCc3cccnc3)c3ccccc3n2)cc1	·	-0.3	·	·	·	-2.8
O=C(NC1CCCCCCC1O)c1ccccc1 (stereo unspecified)	-0.3	0.4	0.5	-0.5	5.7	5.9
Cc1nc(NCCCN2CCOCC2)c2cnn(-c3ccccc3)c2n1	1.6	1.0	4.3	-0.2	12.0*	-0.3
COc1ccccc1NC(=O)OC1CC2CC1[C@H]1CCCCN1[C@H]2C (stereo partly specified)	0.9	·	-0.1	-0.4	0.8	6.6
O=C1C(=Cc2cccc(F)c2)Cc2ccccc21	-0.3	·	-1.2	-1.4	13.1*	2.1
Cc1ccc(CCNC(=O)c2cccc(N3CCCC3=O)c2)cc1	·	0.2	·	·	·	·
COC(=O)/C(C#N)=C1/C=Cc2ccccc2N1	1.2	3.4	5.9*	-0.8	10.4	-6.8
CCN(CC)CCN1C(=O)C(=O)/C(=C(/O)c2ccc(OC)cc2)C1c1ccco1 (stereo unspecified)	-0.1	0.5	0.5	-0.9	0.6	2.0
COc1ccc2nc(SCC(=O)N3CCNC3=O)[nH]c2c1	3.5	1.7	2.3	-0.9	11.5*	-7.1
